According to the supplement of paper PMC12297408:
Structures can show the parent of a compound that is named as a salt. Among all 1,300 compounds or so, about 40 (3%) showed activity. This is one part of a sample in which actives are shown more often than they occur. A number with no mark means an inactive call.

Tested on: Plasmodium falciparum NF54/iGP1_RE9H ulg8 stage V gametocytes
Experiment: gametocyte viability (luciferase signal relative to DMSO control) (% of DMSO control); higher = less gametocytocidal activity, active = 50 or less
Conditions: exposure time: 72 h
Method in brief: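 NF54/iGP1_RE9Hulg8 stage V gametocytes (day 12; ~2.5% gametocytemia, 3% hematocrit) were incubated with compounds at 10 µM or 1 µM final, in one well each, for 72 h at 37 °C in medium with 0.5% Albumax II. Luminescence after D-luciferin addition was read on an IVIS Lumina II. Viability refers to the mean of plate DMSO vehicle wells.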

SMILES | gametocyte viability (concentration: 1 µM) | gametocyte viability (concentration: 10 µM)
COc1ccc(CCN2CCC(Nc3nc4ccccc4n3Cc3ccc(F)cc3)CC2)cc1 [Astemizole] | 92.7 | 36.4 (active)
CN(C)[C@@H]1C(=O)C(C(N)=O)=C(O)[C@@]2(O)C(=O)C3=C(O)c4c(O)ccc(Cl)c4[C@@](C)(O)[C@H]3C[C@@H]12 [Chlortetracycline hydrochloride] | 88.2 | 88.7
CCCCCC[C@H]1C(=O)O[C@H](C)[C@H](NC(=O)c2cccc(NC=O)c2O)C(=O)O[C@@H](C)[C@@H]1OC(=O)CC(C)C [Antimycin A] | 86.4 | 94.3
O[C@@H]1CCCC[C@H]1N1CCC(c2ccccc2)CC1 [L(-)-vesamicol hydrochloride] | 91.8 | 84.9
CCN[C@@H](C)Cc1cccc(C(F)(F)F)c1 [Dexfenfluramine hydrochloride] | 95.2 | 90.6
CC(C)C[C@H]1C(=O)N2CCC[C@H]2[C@]2(O)O[C@](NC(=O)[C@@H]3C=C4c5cccc6[nH]c(Br)c(c56)C[C@H]4N(C)C3)(C(C)C)C(=O)N12 [Bromocryptine mesylate] | 84.2 | 66.9
CCNCC(O)c1cccc(O)c1 (stereo not given) [Etilefrine hydrochloride] | 87.9 | 90.2
CC[C@@]1([C@@H]2O[C@@H]([C@H]3O[C@@](O)(CO)[C@H](C)C[C@@H]3C)C[C@@H]2C)CC[C@H]([C@]2(C)CC[C@]3(C[C@H](O)[C@@H](C)[C@@H]([C@@H](C)[C@@H](OC)[C@H](C)C(=O)O)O3)O2)O1 [Monensin sodium salt] | 28.8 (active) | 0.676 (active)
Fc1ccc(C(OCCN2CCN(CCCc3ccccc3)CC2)c2ccc(F)cc2)cc1 | 81.5 | 86
C[C@@H]1O[C@@H](O[C@@H]2C=C3CC[C@@H]4[C@H](CC[C@]5(C)[C@@H](c6ccc(=O)oc6)CC[C@]45O)[C@@]3(C)CC2)[C@H](O)[C@H](O)[C@H]1O [Proscillaridin A] | 81.2 | 76.2
C[C@]12CCC(=O)C=C1C=C[C@@H]1[C@@H]2CC[C@@]2(C)[C@H]1CC[C@@]2(O)CCC(=O)O [Canrenoic acid potassium salt] | 83.5 | 82.3
CN1C[C@H](C(=O)N[C@]2(C)O[C@@]3(O)[C@@H]4CCCN4C(=O)[C@H](Cc4ccccc4)N3C2=O)C[C@@H]2c3cccc4[nH]cc(c34)C[C@H]21 [Dihydroergotamine tartrate] | 66.8 | 42.4 (active)
CCCN1C[C@H](CSC)C[C@@H]2c3cccc4[nH]cc(c34)C[C@H]21 [Pergolide mesylate] | 78.2 | 82.3
CN1[C@@H]2CC[C@H]1C[C@@H](OC(=O)[C@H](CO)c1ccccc1)C2 [Hyoscyamine (L)] | 86.7 | 91.7
C[C@]12COC(=O)C[C@@H]1CC[C@@H]1[C@@H]2CC[C@@]2(C)[C@H]1CC[C@]2(C)O [Oxandrolone] | 81.4 | 78.9
CC[C@@H](C(N)=O)N1CCCC1=O [Levetiracetam] | 83.8 | 85.3
C(#CCN1CCCC1)CN1CCCC1 [Tremorine dihydrochloride] | 91.5 | 94.7
CN1[C@@H]2CC[C@H]1C[C@@H](OC1c3ccccc3CCc3ccccc31)C2 [Deptropine citrate] | 99.2 | 86.5
C#C[C@]1(O)CC[C@H]2[C@@H]3CCC4=CC(=O)CCC4=C3C=C[C@@]21CC [Gestrinone] | 86.6 | 74.2
C[C@]12CC[C@H](O)C[C@H]1CC[C@@H]1[C@@H]2C[C@@H](O)[C@]2(C)[C@@H](C3=CC(=O)OC3)CC[C@]12O [Digoxigenin] | 74.9 | 72.3
C[N+]1([O-])[C@@H]2C[C@@H](OC(=O)[C@H](CO)c3ccccc3)C[C@H]1[C@@H]1O[C@@H]12 (stereo not given in full) [Scopolamin-N-oxide hydrobromide] | 91.5 | 94.5
CCC1(c2cccc(O)c2)CCCCN(C)C1 (stereo not given) [Meptazinol hydrochloride] | 83 | 81.4
CN1CCC2(C)c3cc(O)ccc3N(C)C12 (single isomer, unassigned; (-)) [(-)-Eseroline fumarate salt] | 74.2 | 44.8 (active)
C=CC[C@]1(O)CC[C@H]2[C@@H]3CCC4=CC(=O)CCC4=C3C=C[C@@]21C [Altrenogest] | 56.8 | 33.1 (active)
CNC(=O)Oc1ccc2c(c1)[C@]1(C)CCN(C)[C@@H]1N2C [Eserine sulfate, physostigmine sulfate] | 83.4 | 79
